A selection: hits, their analogues and other compounds. The true share with any hit is near 0.26%.
Lamin A splicing: qHTS Assay for Modulators of Lamin A Splicing | Potency, µM (series often up to 46.1 µM), for the others: top-dose ratio change, negative = inhibition, usual class: inhibitors | HeLa LMNA splicing GFP/RFP minigene ratio, 48 h | hit rate 0.01% among 200,000; active = well fitted inhibition curve with a large enough effect in the signal ratio, with a control signal flat, not every such curve was filed as active; inconclusive = small, poorly fitted or top-dose-only effect, or effect the other way, or a change in a side signal; the % refers to the signal ratio; also: potency is read from the fitted curve at half-maximal effect; % is scaled to controls: 0 for no effect and ±100 for the full control effect
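S3 HeLa cells stably expressing lamin A-EGFP splicing minigene plus DsRed2, 600 cells/well, 48 h compound exposure at 37C. Laser-scanning cytometry; analysed as GFP (500-530 nm)/RFP (575-640 nm) total intensity ratio; 0.5% DMSO vehicle.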
Menin MLL FP FL: qHTS Assay for Inhibitors Targeting the Menin-MLL Interaction in MLL Related Leukemias: Competition With Fluorescein Labeled MLL-derived Peptide | 290,000 tested, under 10 active | Fluorescence polarization, fluorescein-MLL peptide displacement from menin | FP activity change, % at 61.4 µM; active = well fitted curve in the direction sought with a large enough effect in the polarisation, not every such curve was filed as active; inconclusive = small, poorly fitted or top-dose-only effect, or effect the other way, or a change in a side signal; inactive = no such curve, though single readings can be large or run the other way; the % refers to the polarisation; also: % of control where 0% means no effect
Epigenetic reg: Quantitative High-Throughput Screen for Regulators of Epigenetic Control; AID 1865, 2009; Potency, µM (top dose mostly 53.9 µM), for inactives: at the top dose GFP activation, hits mostly activators; hit rate 0.2% among 280,000; murine LDR cells, GFP reporter derepression, 30 h; also: potency is read from the fitted curve at half-maximal effect; % of control where 0% means no effect; nearly all actives have a fitted effect of over 60% in size
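Murine LDR cells bearing a silenced CMV-driven GFP reporter were exposed to compound for 30 h at 37 C. After PBS washes, GFP-positive cells (20-120 um objects) counted by laser-scanning microplate cytometry.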
CXXC DNA block: qHTS Fluorescence Polarization Assay for Inhibitors of MLL CXXC domain - DNA interaction. MLL-CXXC / FITC-HOXA9 DNA fluorescence polarization. Potency, µM (top dose mostly 115 µM), for inactives: at the highest dose activity change, negative = inhibition, actives largely listed as inhibitors. hit rate 0.037% among 290,000. AID 2662, 2010; active = well fitted inhibition curve with a large enough effect in the polarisation, with a control signal flat, not every such curve was filed as active; inconclusive = small, poorly fitted or top-dose-only effect, or effect the other way, or a change in a side signal; inactive = no such curve, though single readings can be large or run the other way; the % refers to the polarisation; also: potency is read from the fitted curve at half-maximal effect
Target sequence (Q03164 whole entry, looked up, the tested form may be a part): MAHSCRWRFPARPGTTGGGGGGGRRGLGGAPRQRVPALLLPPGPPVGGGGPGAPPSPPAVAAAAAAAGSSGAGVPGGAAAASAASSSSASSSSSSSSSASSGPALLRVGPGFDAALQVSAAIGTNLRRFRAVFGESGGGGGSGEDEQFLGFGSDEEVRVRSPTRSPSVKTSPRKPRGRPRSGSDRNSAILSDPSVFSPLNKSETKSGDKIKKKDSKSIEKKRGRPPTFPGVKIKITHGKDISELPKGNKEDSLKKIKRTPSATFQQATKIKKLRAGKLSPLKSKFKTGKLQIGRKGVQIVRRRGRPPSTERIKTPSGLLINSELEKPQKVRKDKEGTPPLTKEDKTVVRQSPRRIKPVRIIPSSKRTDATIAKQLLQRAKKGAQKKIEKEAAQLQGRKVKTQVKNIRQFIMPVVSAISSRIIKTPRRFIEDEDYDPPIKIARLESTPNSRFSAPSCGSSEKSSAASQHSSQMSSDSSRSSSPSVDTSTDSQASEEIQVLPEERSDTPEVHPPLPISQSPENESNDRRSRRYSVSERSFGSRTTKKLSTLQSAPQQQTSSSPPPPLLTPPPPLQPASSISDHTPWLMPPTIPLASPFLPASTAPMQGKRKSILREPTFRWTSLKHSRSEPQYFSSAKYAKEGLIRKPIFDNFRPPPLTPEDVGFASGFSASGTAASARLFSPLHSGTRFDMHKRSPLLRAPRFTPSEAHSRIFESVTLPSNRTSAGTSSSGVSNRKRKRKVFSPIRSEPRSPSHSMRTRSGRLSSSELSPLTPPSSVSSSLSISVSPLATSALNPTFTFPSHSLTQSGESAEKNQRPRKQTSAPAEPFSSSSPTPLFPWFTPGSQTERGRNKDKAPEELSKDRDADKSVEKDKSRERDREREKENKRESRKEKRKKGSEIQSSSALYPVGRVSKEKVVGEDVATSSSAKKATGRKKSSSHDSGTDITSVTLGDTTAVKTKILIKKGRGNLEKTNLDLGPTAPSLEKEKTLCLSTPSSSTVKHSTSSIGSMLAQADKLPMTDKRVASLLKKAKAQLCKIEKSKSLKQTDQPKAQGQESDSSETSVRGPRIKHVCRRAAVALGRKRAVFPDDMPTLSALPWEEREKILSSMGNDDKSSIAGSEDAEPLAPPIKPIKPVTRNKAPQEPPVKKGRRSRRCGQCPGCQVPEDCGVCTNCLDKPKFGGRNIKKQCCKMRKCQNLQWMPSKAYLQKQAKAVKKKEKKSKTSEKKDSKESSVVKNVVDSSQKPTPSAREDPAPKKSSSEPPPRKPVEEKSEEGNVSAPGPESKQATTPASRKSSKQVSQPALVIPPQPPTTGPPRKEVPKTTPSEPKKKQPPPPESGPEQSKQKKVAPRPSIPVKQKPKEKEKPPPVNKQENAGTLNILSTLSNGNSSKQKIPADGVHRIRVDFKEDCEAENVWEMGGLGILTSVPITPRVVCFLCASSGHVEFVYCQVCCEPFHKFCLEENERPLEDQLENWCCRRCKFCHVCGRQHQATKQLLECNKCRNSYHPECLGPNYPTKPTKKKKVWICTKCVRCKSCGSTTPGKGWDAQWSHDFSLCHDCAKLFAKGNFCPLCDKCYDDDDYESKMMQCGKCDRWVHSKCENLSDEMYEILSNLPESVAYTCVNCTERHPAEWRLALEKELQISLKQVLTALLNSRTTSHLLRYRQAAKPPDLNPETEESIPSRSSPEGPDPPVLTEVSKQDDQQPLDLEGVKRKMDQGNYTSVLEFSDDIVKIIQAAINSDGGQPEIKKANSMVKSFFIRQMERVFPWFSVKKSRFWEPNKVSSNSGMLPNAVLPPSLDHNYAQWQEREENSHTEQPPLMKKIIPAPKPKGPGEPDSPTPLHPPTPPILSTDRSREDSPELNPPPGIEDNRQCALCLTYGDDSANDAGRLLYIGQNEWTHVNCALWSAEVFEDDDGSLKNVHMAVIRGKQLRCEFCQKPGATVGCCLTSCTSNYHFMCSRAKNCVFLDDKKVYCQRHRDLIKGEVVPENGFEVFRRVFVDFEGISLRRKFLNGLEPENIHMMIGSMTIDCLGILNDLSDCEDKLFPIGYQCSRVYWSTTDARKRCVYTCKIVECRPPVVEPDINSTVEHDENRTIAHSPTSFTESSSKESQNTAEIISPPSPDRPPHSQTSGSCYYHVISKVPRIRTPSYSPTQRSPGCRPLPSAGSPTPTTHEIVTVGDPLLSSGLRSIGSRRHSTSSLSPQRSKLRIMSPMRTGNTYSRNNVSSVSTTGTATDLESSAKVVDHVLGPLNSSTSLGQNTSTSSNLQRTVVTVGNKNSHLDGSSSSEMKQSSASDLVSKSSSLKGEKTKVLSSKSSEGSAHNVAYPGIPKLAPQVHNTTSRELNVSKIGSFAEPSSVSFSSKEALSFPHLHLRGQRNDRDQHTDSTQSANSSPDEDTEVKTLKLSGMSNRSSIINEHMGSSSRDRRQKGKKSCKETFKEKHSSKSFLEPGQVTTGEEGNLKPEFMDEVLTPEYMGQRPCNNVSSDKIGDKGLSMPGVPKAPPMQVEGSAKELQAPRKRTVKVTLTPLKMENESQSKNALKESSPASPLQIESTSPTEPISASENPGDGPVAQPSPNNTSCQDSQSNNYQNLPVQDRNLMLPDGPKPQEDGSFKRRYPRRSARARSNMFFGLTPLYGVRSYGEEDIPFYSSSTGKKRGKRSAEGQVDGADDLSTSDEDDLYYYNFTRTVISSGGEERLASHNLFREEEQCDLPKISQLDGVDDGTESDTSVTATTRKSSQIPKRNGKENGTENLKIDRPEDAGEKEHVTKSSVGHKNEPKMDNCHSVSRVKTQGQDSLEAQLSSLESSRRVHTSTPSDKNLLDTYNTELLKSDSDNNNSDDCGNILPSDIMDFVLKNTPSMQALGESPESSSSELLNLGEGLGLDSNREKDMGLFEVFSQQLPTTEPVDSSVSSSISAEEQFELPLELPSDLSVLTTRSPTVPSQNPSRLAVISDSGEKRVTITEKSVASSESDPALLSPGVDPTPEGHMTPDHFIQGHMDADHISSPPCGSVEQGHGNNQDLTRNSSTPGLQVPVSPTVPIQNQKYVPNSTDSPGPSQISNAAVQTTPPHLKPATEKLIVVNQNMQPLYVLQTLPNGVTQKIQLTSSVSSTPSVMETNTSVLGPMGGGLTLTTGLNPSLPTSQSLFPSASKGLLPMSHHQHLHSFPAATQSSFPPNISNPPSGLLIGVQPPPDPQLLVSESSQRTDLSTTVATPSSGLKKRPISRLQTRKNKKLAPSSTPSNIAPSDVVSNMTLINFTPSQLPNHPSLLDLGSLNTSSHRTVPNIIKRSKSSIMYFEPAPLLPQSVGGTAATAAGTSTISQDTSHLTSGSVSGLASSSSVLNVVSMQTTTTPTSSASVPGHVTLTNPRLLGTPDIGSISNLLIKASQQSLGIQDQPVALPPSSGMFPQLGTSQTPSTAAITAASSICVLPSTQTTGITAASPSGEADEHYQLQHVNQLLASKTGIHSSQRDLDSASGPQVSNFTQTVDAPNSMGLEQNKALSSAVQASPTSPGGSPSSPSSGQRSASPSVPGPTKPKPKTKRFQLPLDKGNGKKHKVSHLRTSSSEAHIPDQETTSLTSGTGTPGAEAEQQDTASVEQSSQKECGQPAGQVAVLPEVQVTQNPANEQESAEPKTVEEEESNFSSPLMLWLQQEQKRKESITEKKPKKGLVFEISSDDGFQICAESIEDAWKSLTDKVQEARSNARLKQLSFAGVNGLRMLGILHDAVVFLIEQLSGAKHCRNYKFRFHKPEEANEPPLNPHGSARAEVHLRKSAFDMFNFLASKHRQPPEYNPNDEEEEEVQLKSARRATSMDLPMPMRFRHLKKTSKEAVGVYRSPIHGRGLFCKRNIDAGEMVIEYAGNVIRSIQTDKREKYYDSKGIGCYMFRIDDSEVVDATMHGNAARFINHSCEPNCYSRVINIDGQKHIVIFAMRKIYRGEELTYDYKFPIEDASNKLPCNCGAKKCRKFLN
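Purified MLL-CXXC (added from a 7 uM solution) was preincubated 5 min at ambient with pinned compounds in 50 mM Tris-HCl pH 7.5, 50 mM NaCl, 1 mM DTT, 0.05% BSA. Fluorescein-labeled HOX-A9 DNA (50 nM solution) followed, 30 min, then polarization read.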
Menin MLL FP TR: qHTS Assay for Inhibitors Targeting the Menin-MLL Interaction in MLL Related Leukemias: Competition With Texas Red Labeled MLL-derived Mutant Peptide; hit rate 0.23% among 270,000; Menin + Texas Red MLL mutant peptide, fluorescence polarization; AID 1768, 2009; O00255; Potency, µM (highest dose often 61.6 µM), without a hit: at the highest dose FP activity change, negative = inhibition, actives largely listed as inhibitors; active = well fitted inhibition curve with a large enough effect in the polarisation, with a control signal flat, not every such curve was filed as active; inconclusive = small, poorly fitted or top-dose-only effect, or effect the other way, or a change in a side signal; inactive = no such curve, though single readings can be large or run the other way; the % refers to the polarisation; also: potency is read from the fitted curve at half-maximal effect; % of control where 0% means no effect
C127i cell count: Parental Cell Counter Screen Assay for Epigenetic Modulators: Hit Validation. shares compounds with Epigenetic reg. mouse c127i parental cells, fluorescent cell count, 30 h. Potency, µM, without a hit: at the top dose fluorescent cell count, most hits filed as activators. hit rate 20% among 60
HCC4017 tox: HCC4017 Cell Viability Secondary Assay for qHTS Assay for Epigenetic Modulators; shares compounds with Epigenetic reg; HCC4017 NSCLC viability, CellTiter-Glo ATP luminescence, 72 h; AID 493071, 2011; Potency, µM (top dose mostly 46.1 µM), without a hit: top-dose activity change, negative = cytotoxicity, hits mostly cytotoxic; hit rate 30% among 45
H358 tox: H358 Cell Viability Secondary Assay for qHTS Assay for Epigenetic Modulators: Round 2; AID 493074, 2011; shares compounds with Epigenetic reg; H358 NSCLC viability, ATP luminescence, 72 h; hit rate 30% among 45; Potency, µM (doses to about 46.1 µM), for the others: at the highest dose activity change, negative = viability loss, actives largely listed as cytotoxic
MLL CXXC FP-Fl: qHTS Fluorescence Polarization (FP) Assay for Inhibitors of MLL CXXC domain - DNA interaction: Fluorescein FP; shares compounds with CXXC DNA block; MLL CXXC-DNA binding, fluorescein FP; Potency, µM (series often up to 345 µM), inactives show top-dose activity change, negative = inhibition, usual class: inhibitors; hit rate 70% among 200; AID 624160, 2012; also: potency is read from the fitted curve at half-maximal effect; nearly all actives have a fitted effect of over 80% in size
MLL CXXC FP-TR: qHTS Fluorescence Polarization (FP) Assay for Inhibitors of MLL CXXC domain - DNA interaction: Texas Red FP; shares compounds with CXXC DNA block; MLL CXXC-DNA binding, Texas Red fluorescence polarization; Potency, µM (doses to about 345 µM), without a hit: at the top dose activity change, negative = inhibition, actives largely listed as inhibitors; hit rate 40% among 200; also: potency is read from the fitted curve at half-maximal effect; % is scaled to controls: 0 for no effect and ±100 for the full control effect; nearly all actives have a fitted effect of over 75% in size
MLL CXXC HTRF: qHTS Fluorescence Polarization (FP) Assay for Inhibitors of MLL CXXC domain - DNA interaction: HTRF Assay; shares compounds with CXXC DNA block; MLL CXXC-DNA binding, HTRF, biochemical; Potency, µM (doses to about 172 µM), for the others: at the top dose activity change, negative = inhibition, usual class: inhibitors; hit rate 30% among 210; AID 624162, 2012; also: % is scaled to controls: 0 for no effect and ±100 for the full control effect; nearly all actives have a fitted effect of over 80% in size
* marks the source's active call; other numbers are inactive results; ? = inconclusive; nt = no result given; ! = not active in a repeat; [ ] = another dose, or the depositor's remark. Unless noted, calls follow the shape of the dose curve; as a rule, active = well fitted curve in the direction sought with a large enough effect; inconclusive = small, poorly fitted or top-dose-only effect, or another doubt; inactive = no such curve, though single readings can be large; an effect the other way counts as inactive or inconclusive.

SMILES	Lamin A splicing	Menin MLL FP FL	Epigenetic reg	CXXC DNA block	Menin MLL FP TR	MLL CXXC FP-Fl	MLL CXXC FP-TR	MLL CXXC HTRF	others
COC(=O)/C=C\c1cc(O)ccc1O	nt	?	0%	nt	4%[24.8 µM]	nt	nt	nt
O=C(O)c1ccc(S(=O)(=O)/N=C2\C=C(Nc3ccccc3F)C(=O)c3ccccc32)cc1	nt	-20	nt	?	?	113µM*	142µM*	-44%
Cc1ccc(C2OC34CCCCCC3C(C#N)(C(=N)O4)C2(C#N)C#N)cc1 (stereo not drawn)	-11%	-4	0%	7.9µM*	-9%	12%	?	34%
CC(=O)NC(CC(C)C)C(=O)NC(Cc1ccccc1)C(N)=O (stereo not drawn)	-3%	-6	-1%	-7%	-5%	nt	nt	nt
CC(=O)[C@H](CC(C)C)NC(=O)[C@@H](CC(C)C)NC(=O)[C@H](CC(C)C)NC(=O)OCc1ccccc1	nt	28	5µM*	nt	-19%[24.8 µM]	nt	nt	nt	C127i cell count=1%
CC(=O)[C@]1(O)Cc2c(O)c3c(c(O)c2[C@@H](O[C@H]2C[C@H](N)[C@H](O)[C@H](C)O2)C1)C(=O)c1ccccc1C3=O	?	?	?	?	?	2µM*	100µM*	117%
CCC(C)c1ccc(NC(=O)Nc2cccnc2)cc1 (stereo not drawn)	nt	-6	nt	?	?	-7%	?	1%
CCN(CC)c1ccc2cc(-c3nc(-c4ccc(OC)cc4)cs3)c(=O)oc2c1	?	?	?	?	21%	0.45µM*	?	-5%
COc1cccc(N2CCN(S(=O)(=O)c3ccc(-n4cnnn4)cc3)CC2)c1	nt	-2	?	46%	0%	nt	nt	nt	C127i cell count=4%;HCC4017 tox=13%;H358 tox=-11%
Cc1cc(NC(=O)C2CCCN(S(=O)(=O)c3cccc4nonc34)C2)ccc1Br (stereo not drawn)	nt	nt	?	nt	nt	nt	nt	nt	C127i cell count=32µM*
COc1cc(O)c2c(c1)oc(=O)c1c3cc(O)c(O)cc3oc21	nt	0	nt	nt	?	nt	nt	nt
CCCCCCCCCCCCCCCCOCCOCCOCCOCCOCCOCCOCCOCCOCCOCCOCCOCCOCCOCCOCCOCCOCCOCCOCCOCCO	nt	-4	nt	7%	?	nt	nt	nt
CCOC(=O)c1c(NC(=O)CC2Nc3cc(C)c(C)cc3NC2=O)sc(C)c1C (stereo not drawn)	-9%	?	8.9µM*	18%	3%	nt	nt	nt	C127i cell count=?
CC(=O)OCCn1c2nc(=O)[nH]c(=O)c-2nc2cc(C)c(C)cc21	?	?	-1%	?	-2%	1.8µM*	2%	14%
COc1ccc(Nc2nc3c(S(=O)(=O)c4ccccc4)nnn3c3ccc(Cl)cc23)cc1	nt	nt	?	nt	nt	nt	nt	nt	C127i cell count=4%
CCCCOC(=O)Cn1c2ccc(OC)cc2c2nc3ccccc3nc21	0%	?	?	12%	0%	nt	nt	nt	C127i cell count=?;HCC4017 tox=?;H358 tox=?
C/C(=N/NC(=O)c1ccc2c(c1)OCO2)c1ccc(Br)s1	nt	2	0%	9%	8%	nt	nt	nt
Cc1ccc(NC(=O)c2c(C)nc3sc(C(=O)NC4CCCC4)c(N)c3c2-c2ccco2)c(C)c1	-12%	3	?	13%	-21%	nt	nt	nt	C127i cell count=?
Nc1cc2c3c(cccc3c1)C(=O)N(CCN1CCCC1)C2=O	nt	?	?	7.9µM*	-17%	142µM*	?	87%
CC(C)(C)c1ccc(S(=O)(=O)/C=C\C#N)cc1	nt	42	-3%	nt	0%[24.8 µM]	nt	nt	nt
C/C=C/c1ccc(OCC(=O)OCC(=O)NC2CC2)c(OC)c1	-5%[46 µM]	1	?	-2%	-25%	nt	nt	nt	C127i cell count=2%;HCC4017 tox=9%;H358 tox=16%
COC(C(=O)C(O)C(C)O)C1Cc2cc3cc(OC4CC(OC5CC(O)C(O)C(C)O5)C(O)C(C)O4)c(C)c(O)c3c(O)c2C(=O)C1OC1CC(OC2CC(OC3CC(C)(O)C(O)C(C)O3)C(O)C(C)O2)C(O)C(C)O1 (stereo not drawn)	nt	?	nt	?	-6%	nt	nt	72%
O=[N+]([O-])/C(C=Nc1ccccc1O)=C\Nc1ccccc1O	nt	0	?	?	nt	nt	nt	nt	C127i cell count=4%;HCC4017 tox=-11%;H358 tox=?
Cc1nc(N=Nc2cc(S(=O)(=O)O)c3cc([N+](=O)[O-])cc(S(=O)(=O)O)c3c2)c(COP(=O)(O)O)c(C=O)c1O	-21%	3	1%	32µM*	?	18µM*	36µM*	15µM*
CCN(CC)CCN1C(=O)c2cccc3cc(N)cc(c23)C1=O	nt	?	?	35µM*	1%	89µM*	?	97%

Screens from PubChem.
